Laboratory results published in the supplement of paper PMC12669032.

Key:
Test in all cases: growth AUC relative to DMSO control (median of replicates) (fraction); higher = more growth (less inhibition), active = hit call of the paper
Conditions in all cases: 20 µM; 24 h;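 active = AUC reduced over 20% with Padj below 0.05 in at least 2 of 3 replicates; inactive = otherwise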
Akkermansia muciniphila = system: Akkermansia muciniphila
Outline: (§1)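 Gut bacterial monocultures were grown anaerobically at 37 °C in mGAM, starting at OD600 0.05, with 20 µM compound (1% DMSO) in round-bottom 96-well plates under pierced gas-permeable seals. OD600 was read hourly for 24 h. Area under the growth curve (minimum OD set to 0) was normalised to the plate median of DMSO controls, or to row and column medians on the industrial chemical plate. The value is the median of three biological replicates grown on separate days.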

Bacteroides caccae = system: Bacteroides caccae
Outline: as §1

Bacteroides clarus = system: Bacteroides clarus
Outline: as §1

Bacteroides dorei = system: Bacteroides dorei
Outline: as §1

Bacteroides stercoris = system: Bacteroides stercoris
Outline: as §1

[1] = system: Bacteroides thetaiotaomicron
Outline: as §1

Bacteroides uniformis = system: Bacteroides uniformis
Outline: as §1

[2] = system: Bifidobacterium longum subsp. longum
Outline: as §1

Clostridium difficile = system: Clostridium difficile
Outline: as §1

Collinsella aerofaciens = system: Collinsella aerofaciens
Outline: as §1

Coprococcus comes = system: Coprococcus comes
Outline: as §1

Escherichia coli ED1a = system: Escherichia coli ED1a
Outline: as §1

Escherichia coli IAI1 = system: Escherichia coli IAI1
Outline: as §1

Eubacterium rectale = system: Eubacterium rectale
Outline: as §1

[3] = system: Fusobacterium nucleatum subsp. animalis
Outline: as §1

Lactobacillus gasseri = system: Lactobacillus gasseri
Outline: as §1

Lactobacillus paracasei = system: Lactobacillus paracasei
Outline: as §1

Odoribacter splanchnicus = system: Odoribacter splanchnicus
Outline: as §1

[4] = system: Parabacteroides distasonis
Outline: as §1

Parabacteroides merdae = system: Parabacteroides merdae
Outline: as §1

Measured: growth AUC

COC1CCC2(CC1)NC(=O)C(c1cc(C)ccc1C)=C2O (stereo not given)
inactive: Akkermansia muciniphila 0.863 | Bacteroides caccae 0.974 | Bacteroides clarus 1.05 | Bacteroides dorei 1.02 | Bacteroides stercoris 1.12 | [1] 1.01 | Bacteroides uniformis 1.01 | [2] 1.09 | Clostridium difficile 1.02 | Collinsella aerofaciens 1.05 | Coprococcus comes 1.02 | Escherichia coli ED1a 1.03 | Escherichia coli IAI1 1.02 | Eubacterium rectale 1.13 | [3] 1.13 | Lactobacillus gasseri 0.95 | Lactobacillus paracasei 1.05 | Odoribacter splanchnicus 1.05 | [4] 1.01 | Parabacteroides merdae 1.08

CCOC(=O)/C(Cl)=C/c1cc(N2C(=O)C3=C(CCCC3)C2=O)ccc1Cl
inactive: Akkermansia muciniphila 0.947 | Bacteroides caccae 0.97 | Bacteroides clarus 0.934 | Bacteroides dorei 0.99 | Bacteroides stercoris 0.834 | [1] 0.924 | Bacteroides uniformis 0.937 | [2] 0.912 | Clostridium difficile 1.03 | Collinsella aerofaciens 1.03 | Coprococcus comes 0.97 | Escherichia coli ED1a 1 | Escherichia coli IAI1 1.02 | Eubacterium rectale 0.951 | [3] 0.954 | Lactobacillus gasseri 1.1 | Lactobacillus paracasei 0.473 | Odoribacter splanchnicus 1.1 | [4] 0.971 | Parabacteroides merdae 0.948

COc1nc(C)nc(NC(=O)NS(=O)(=O)c2ccccc2OCCCl)n1
inactive: Akkermansia muciniphila 1.06 | Bacteroides caccae 1.09 | Bacteroides clarus 1.01 | Bacteroides dorei 1.02 | Bacteroides stercoris 1.02 | [1] 0.985 | Bacteroides uniformis 1.01 | [2] 1 | Clostridium difficile 0.998 | Collinsella aerofaciens 0.993 | Coprococcus comes 1.02 | Escherichia coli ED1a 0.948 | Escherichia coli IAI1 1 | Eubacterium rectale 0.987 | [3] 0.953 | Lactobacillus gasseri 0.933 | Lactobacillus paracasei 0.982 | Odoribacter splanchnicus 1 | [4] 0.98 | Parabacteroides merdae 0.97

C[C@@]1(c2ccccc2)NC(=O)N(Nc2ccccc2)C1=O
inactive: Akkermansia muciniphila 0.931 | Bacteroides caccae 1.04 | Bacteroides clarus 0.973 | Bacteroides dorei 1 | Bacteroides stercoris 0.965 | [1] 0.992 | Bacteroides uniformis 1.01 | [2] 0.96 | Clostridium difficile 1 | Collinsella aerofaciens 1.02 | Coprococcus comes 1.03 | Escherichia coli ED1a 1.02 | Escherichia coli IAI1 1.01 | Eubacterium rectale 0.948 | [3] 1 | Lactobacillus gasseri 1.05 | Lactobacillus paracasei 0.955 | Odoribacter splanchnicus 0.993 | [4] 1.02 | Parabacteroides merdae 0.996

CCc1cccc(CC)c1N(COC)C(=O)C(=O)O
inactive: Akkermansia muciniphila 0.957 | Bacteroides caccae 1.03 | Bacteroides clarus 0.971 | Bacteroides dorei 1.01 | Bacteroides stercoris 1.03 | [1] 1.03 | Bacteroides uniformis 1.02 | [2] 0.989 | Clostridium difficile 1.02 | Collinsella aerofaciens 1.03 | Coprococcus comes 0.981 | Escherichia coli ED1a 1.05 | Escherichia coli IAI1 0.999 | Eubacterium rectale 0.948 | [3] 1.04 | Lactobacillus gasseri 0.999 | Lactobacillus paracasei 1 | Odoribacter splanchnicus 1.01 | [4] 1.02 | Parabacteroides merdae 0.991

Oc1ccccc1O
inactive: Akkermansia muciniphila 0.968 | Bacteroides caccae 1.02 | Bacteroides clarus 1.03 | Bacteroides dorei 1 | Bacteroides stercoris 1 | [1] 1.03 | Bacteroides uniformis 1.04 | [2] 0.911 | Clostridium difficile 1.01 | Collinsella aerofaciens 1.01 | Coprococcus comes 0.993 | Escherichia coli ED1a 0.994 | Escherichia coli IAI1 1.01 | Eubacterium rectale 1 | [3] 1.01 | Lactobacillus gasseri 1 | Lactobacillus paracasei 0.995 | Odoribacter splanchnicus 1.08 | [4] 1.02 | Parabacteroides merdae 1

S=C([S-])NCCNC(=S)[S-].[Zn+2]
inactive: Akkermansia muciniphila 1.16 | Bacteroides caccae 1.05 | Bacteroides clarus 0.989 | Bacteroides dorei 0.999 | Bacteroides stercoris 0.983 | [1] 0.978 | Bacteroides uniformis 1.03 | [2] 0.995 | Clostridium difficile 0.972 | Collinsella aerofaciens 0.992 | Coprococcus comes 0.994 | Escherichia coli ED1a 0.998 | Escherichia coli IAI1 0.992 | Eubacterium rectale 1.1 | [3] 0.978 | Lactobacillus gasseri 0.966 | Lactobacillus paracasei 1.01 | Odoribacter splanchnicus 0.999 | [4] 1.01 | Parabacteroides merdae 0.974

O=C(O)Cc1c[nH]c2ccccc12
inactive: Akkermansia muciniphila 0.904 | Bacteroides caccae 0.973 | Bacteroides clarus 0.976 | Bacteroides dorei 1.03 | Bacteroides stercoris 1.02 | [1] 0.98 | Bacteroides uniformis 1.01 | [2] 1.01 | Clostridium difficile 1 | Collinsella aerofaciens 0.984 | Coprococcus comes 1.03 | Escherichia coli ED1a 1 | Escherichia coli IAI1 1.02 | Eubacterium rectale 1.02 | [3] 1.02 | Lactobacillus gasseri 1.22 | Lactobacillus paracasei 1.06 | Odoribacter splanchnicus 0.983 | [4] 1.02 | Parabacteroides merdae 1.02

CNC(=O)Sc1ccc(OS(C)(=O)=O)cc1
inactive: Akkermansia muciniphila 0.955 | Bacteroides caccae 1.02 | Bacteroides clarus 0.858 | Bacteroides dorei 0.925 | Bacteroides stercoris 0.77 | [1] 0.848 | Bacteroides uniformis 0.953 | [2] 0.847 | Clostridium difficile 0.96 | Collinsella aerofaciens 1.01 | Coprococcus comes 1.02 | Escherichia coli ED1a 1.01 | Escherichia coli IAI1 1.02 | Eubacterium rectale 1.54 | [3] 1.09 | Lactobacillus gasseri 0.933 | Lactobacillus paracasei 0.953 | Odoribacter splanchnicus 0.864 | [4] 0.817 | Parabacteroides merdae 0.938

N#Cc1ccccc1NC(=O)c1snc(Cl)c1Cl
inactive: Akkermansia muciniphila 1.07 | Bacteroides caccae 0.956 | Bacteroides clarus 0.982 | Bacteroides dorei 1.01 | Bacteroides stercoris 1.15 | [1] 1 | Bacteroides uniformis 0.974 | [2] 0.9 | Clostridium difficile 0.944 | Collinsella aerofaciens 1.05 | Coprococcus comes 0.967 | Escherichia coli ED1a 0.993 | Escherichia coli IAI1 0.995 | Eubacterium rectale 1.04 | [3] 1.09 | Lactobacillus gasseri 1 | Lactobacillus paracasei 1.01 | Odoribacter splanchnicus 1.01 | [4] 1 | Parabacteroides merdae 1.02

O=C(NC(=O)c1c(F)cccc1F)Nc1cc(C(F)(F)F)cc(C(F)(F)F)c1Cl
inactive: Akkermansia muciniphila 0.695 | Bacteroides caccae 0.852 | Bacteroides clarus 0.867 | Bacteroides dorei 0.982 | Bacteroides stercoris 0.849 | [1] 0.96 | Bacteroides uniformis 0.96 | [2] 0.819 | Clostridium difficile 1.02 | Collinsella aerofaciens 1.02 | Coprococcus comes 0.932 | Escherichia coli ED1a 0.949 | Escherichia coli IAI1 0.971 | Eubacterium rectale 0.941 | [3] 0.989 | Lactobacillus gasseri 1.33 | Lactobacillus paracasei 0.861 | Odoribacter splanchnicus 0.936 | [4] 0.948 | Parabacteroides merdae 0.951

CCCCCCCC/C=C\CCCCCCCCCCCC(=O)O
inactive: Akkermansia muciniphila 1.05 | Bacteroides caccae 1.01 | Bacteroides clarus 1.02 | Bacteroides dorei 0.995 | Bacteroides stercoris 1.01 | [1] 1.02 | Bacteroides uniformis 1.01 | [2] 0.902 | Clostridium difficile 1 | Collinsella aerofaciens 0.983 | Coprococcus comes 0.96 | Escherichia coli ED1a 1.02 | Escherichia coli IAI1 1.01 | Eubacterium rectale 0.983 | [3] 1.02 | Lactobacillus gasseri 0.979 | Lactobacillus paracasei 0.991 | Odoribacter splanchnicus 1 | [4] 0.914 | Parabacteroides merdae 1.01

O=C(Oc1ccccc1)n1c(C(F)(F)F)nc2cc(Cl)c(Cl)cc21
inactive: [2] 0.891 | Collinsella aerofaciens 0.958 | Coprococcus comes 1.03 | [3] 0.71
active: Akkermansia muciniphila 0.177 | Bacteroides caccae 0.215 | Bacteroides clarus 0.121 | Bacteroides dorei 0.236 | Bacteroides stercoris 0.0063 | [1] 0.0816 | Bacteroides uniformis 0.0127 | Clostridium difficile 0.561 | Escherichia coli ED1a 0.704 | Escherichia coli IAI1 0.588 | Eubacterium rectale 0.635 | Lactobacillus gasseri 0.431 | Lactobacillus paracasei 0.688 | Odoribacter splanchnicus 0.0297 | [4] 0.106 | Parabacteroides merdae 0.144

c1ccc(Sc2ccccc2)cc1
inactive: Akkermansia muciniphila 1.03 | Bacteroides caccae 1.01 | Bacteroides clarus 1.08 | Bacteroides dorei 1.01 | Bacteroides stercoris 1.05 | [1] 0.982 | Bacteroides uniformis 1.05 | [2] 1.03 | Clostridium difficile 1.02 | Collinsella aerofaciens 1.04 | Coprococcus comes 1.02 | Escherichia coli ED1a 1.03 | Escherichia coli IAI1 0.967 | Eubacterium rectale 1.02 | [3] 1.08 | Lactobacillus gasseri 1.1 | Lactobacillus paracasei 1.04 | Odoribacter splanchnicus 0.503 | [4] 1.01 | Parabacteroides merdae 1

COCC(=O)N(c1c(C)cccc1C)C(C)C(=O)O (stereo not given)
inactive: Akkermansia muciniphila 1.09 | Bacteroides caccae 0.998 | Bacteroides clarus 1 | Bacteroides dorei 1.01 | Bacteroides stercoris 1.13 | [1] 1.04 | Bacteroides uniformis 0.997 | [2] 0.951 | Clostridium difficile 0.95 | Collinsella aerofaciens 1.08 | Coprococcus comes 1.01 | Escherichia coli ED1a 1 | Escherichia coli IAI1 1.01 | Eubacterium rectale 1.09 | [3] 1.15 | Lactobacillus gasseri 1.04 | Lactobacillus paracasei 1.02 | Odoribacter splanchnicus 1.01 | [4] 1.01 | Parabacteroides merdae 1.05
